PMC6212833
The full ranking holds about 2,000 compounds; the median of “B-score” is about -0.0024, and the highest 2% start at about 4. Many of the other results were omitted from the sample, so the highest values are more common in it than they were.

System: Balamuthia mandrillaris (ATCC PRA-291) trophozoites, axenic culture
Experiment: primary screen, b score
Settings: 20 µM
Protocol: Screening of a clinically approved library of compounds, compiled by the Small Molecule Discovery Center (SMDC) at the UCSF, was completed at 20 µM in 0.2% DMSO. All 2,177 drugs in the library were stored as 10 mM stocks dissolved in 100% DMSO (Sigma-Aldrich) at −20°C. B. mandrillaris amoebae were resuspended in axenic medium and distributed into opaque 384-well plates (Corning) at a density of 3,000 amoebae per well using a BioMek NX liquid handler. Negative-control wells were treated with vehicle only (0.2% DMSO in axenic medium), and positive-control wells simulating total destruction of amoebae were seeded with amoeba lysate generated by 3 consecutive freeze-thaw cycles. Following 72 h of incubation, 30 µl of CellTiter Glo reagent (CTG; Promega) was added to each well. The luminescence was measured with a Promega GloMax-Multi+ plate reader at 2, 4, and 8 h after CTG addition. […] The B-score, representing a plate-based statistical approach for correcting row, column, and edge effects, was also calculated for each compound in the library (75).

Row | Structure (SMILES) | B-score
1 | CC(C)C[C@H](CN)CC(=O)O | 1.41
2 | [N-]=[N+]=CC(=O)OC[C@H](N)C(=O)O | 4.05
3 | O=C1C[C@@H]2OCC=C3CN4CC[C@]56c7ccccc7N1[C@H]5[C@H]2[C@H]3C[C@H]46 | 0.0173
4 | CN1C[C@H](CNC(=O)OCc2ccccc2)C[C@@H]2c3cccc4c3c(cn4C)C[C@H]21 | -0.657
5 | CC(=O)O[C@H]1C[C@H](O[C@H]2[C@@H](O)C[C@H](O[C@H]3[C@@H](O)C[C@H](O[C@H]4CC[C@@]5(C)[C@H](CC[C@@H]6[C@@H]5C[C@@H](O)[C@]5(C)[C@@H](C7=CC(=O)OC7)CC[C@]65O)C4)O[C@@H]3C)O[C@@H]2C)O[C@H](C)[C@H]1O[C@@H]1O[C@H](CO)[C@@H](O)[C@H](O)[C@H]1O | 0.168
